Source: PubChem BioAssay (NCATS)
“And” between values parts separate entries of the source, which are not always exact repeats. Equal values may be shown once. Records with an inconclusive call do not appear. The source made the active and inactive calls. Unless noted, calls follow the shape of the dose curve; as a rule, active = well fitted curve in either direction with a large enough effect (not every such curve was filed as active); inconclusive = small, poorly fitted or top-dose-only effect, or another doubt; inactive = flat fitted curve, though single readings scatter.

Legend:
[1] = AP1 Signaling Pathway (AID 357); details: ME-180 AP-1-bla reporter, EGF-induced, beta-lactamase ratio, 5 h;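 also: ME-180 reporter cells stimulated with EGF at its EC50 level; % is scaled to controls: 0 for no effect and ±100 for the full control effect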
Procedure, shortened: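 Read-out was the 460nm/530nm emission ratio (excitation 405nm) after CCF4 loading for 2.5 hours at room temperature. Cells carried an AP-1-driven beta-lactamase reporter, were stimulated with EC50 EGF plus compound for 5 hours, and AC50 values came from titrations.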

[2] = biological target: Cytochrome P450 1A2 (Homo sapiens) (UniProt P05177); experiment: p450-cyp1a2 (AID 410; calls by dose curve; also: potency is read from the fitted curve at half-maximal effect;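 as to activity change, negative = inhibition: -100% = full effect of reference inhibitor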); details: recombinant CYP1A2, luciferin-ME demethylation, luminescence; series mostly up to 57 µM
Chain of Cytochrome P450 1A2 (Homo sapiens) (P05177 whole entry, looked up): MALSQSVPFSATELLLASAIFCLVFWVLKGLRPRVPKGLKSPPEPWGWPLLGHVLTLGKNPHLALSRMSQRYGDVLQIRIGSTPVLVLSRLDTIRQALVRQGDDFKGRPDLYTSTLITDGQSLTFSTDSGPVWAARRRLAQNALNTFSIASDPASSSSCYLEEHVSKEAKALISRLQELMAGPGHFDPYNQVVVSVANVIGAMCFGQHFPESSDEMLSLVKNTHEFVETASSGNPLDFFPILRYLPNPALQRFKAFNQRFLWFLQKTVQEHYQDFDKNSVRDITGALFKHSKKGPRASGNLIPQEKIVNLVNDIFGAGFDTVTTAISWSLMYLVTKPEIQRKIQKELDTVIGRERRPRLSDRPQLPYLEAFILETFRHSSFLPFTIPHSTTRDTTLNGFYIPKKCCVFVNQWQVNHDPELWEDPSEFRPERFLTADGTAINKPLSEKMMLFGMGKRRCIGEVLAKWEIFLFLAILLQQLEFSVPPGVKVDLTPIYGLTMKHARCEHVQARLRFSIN
Procedure, shortened: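 Human CYP1A2 (20nM) demethylated Luciferin-ME at its Km (100uM) in 100mM KPO4. After 10 min compound preincubation, NADPH regeneration ran the reaction 60 min at room temperature. Luciferin was read by luminescence, normalized to 57 uM furafylline.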

[3] = NFAT Signaling Pathway (AID 444); details: Jurkat NFAT-bla M1, carbachol, beta-lactamase ratio, 5 h;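 also: carbachol stimulus at about its EC50 of 1 µM final; % is scaled to controls: 0 for no effect and ±100 for the full control effect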
Procedure, shortened: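 Jurkat cells carrying an NFAT-driven β-lactamase reporter and co-transfected muscarinic M1 receptor were treated with compound plus carbachol (1 uM final, an EC50 level) for 5 h at 37 °C. CCF4 loading followed for 1 h at RT; 460/530 nm ratio gave %activity.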

[4] = Stat Signaling Pathway (AID 446); details: ME-180 SIE beta-lactamase reporter, IL-6 stimulated, 5 h;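 also: ME-180 cervical cancer cells given 40 pM IL-6 alongside compound; SIE-controlled beta-lactamase reporter measured as 460/530 nm FRET emission ratio; % is scaled to controls: 0 for no effect and ±100 for the full control effect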
Procedure, shortened: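 Screening format detects activators and inhibitors alike: ME-180 SIE-bla cells stimulated at 40 pM IL-6 for 5 hrs with compound, then dual-emission beta-lactamase read at 405 nm excitation.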

[5] = biological target: Glucocorticoid receptor (Homo sapiens) (UniProt P04150); experiment: GR-GFP Redistribution (AID 450;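 active = compounds whose dose series gives a full or clear partial fitted curve of increased nuclear translocation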; also: potency is read from the fitted curve at half-maximal effect); details: U2OS GR-GFP nuclear translocation, laser cytometry, 2 h
Chain of Glucocorticoid receptor (Homo sapiens) (P04150 whole entry, looked up, the tested form may be a part): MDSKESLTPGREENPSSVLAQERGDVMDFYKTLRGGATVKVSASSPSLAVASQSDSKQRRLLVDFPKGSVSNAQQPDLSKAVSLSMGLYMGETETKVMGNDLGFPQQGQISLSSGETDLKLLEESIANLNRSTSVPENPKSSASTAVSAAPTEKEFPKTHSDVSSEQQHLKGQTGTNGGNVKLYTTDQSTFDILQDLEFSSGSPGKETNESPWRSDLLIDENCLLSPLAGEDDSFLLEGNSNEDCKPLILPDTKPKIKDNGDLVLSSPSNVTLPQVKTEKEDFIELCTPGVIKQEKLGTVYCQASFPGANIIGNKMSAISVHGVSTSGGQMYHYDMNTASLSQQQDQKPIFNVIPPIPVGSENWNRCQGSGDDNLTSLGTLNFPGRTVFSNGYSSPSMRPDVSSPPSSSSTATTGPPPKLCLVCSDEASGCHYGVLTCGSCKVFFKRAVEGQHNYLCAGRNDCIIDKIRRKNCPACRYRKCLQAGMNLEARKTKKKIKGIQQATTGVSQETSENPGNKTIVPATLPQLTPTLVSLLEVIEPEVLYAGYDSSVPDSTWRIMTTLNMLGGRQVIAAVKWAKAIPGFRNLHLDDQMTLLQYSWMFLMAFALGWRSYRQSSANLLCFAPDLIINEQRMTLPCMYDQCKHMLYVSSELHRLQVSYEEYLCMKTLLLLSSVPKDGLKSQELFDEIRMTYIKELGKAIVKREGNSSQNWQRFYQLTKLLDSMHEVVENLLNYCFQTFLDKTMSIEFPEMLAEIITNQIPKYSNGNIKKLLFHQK

[6] = biological target: Glucocorticoid receptor (Homo sapiens) (UniProt P04150); experiment: GR-EFC Redistribution (AID 451; calls by dose curve; also: potency is read from the fitted curve at half-maximal effect); details: CHO-K1 GR-EFC translocation, beta-gal luminescence, 2 h
Procedure, shortened: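 CHO-K1 cells stably expressing nuclear-localized β-gal enzyme acceptor and GR fused C-terminally to the enzyme donor fragment; ligand-driven nuclear translocation restores β-gal by complementation. Compounds titrated up to 46 uM final, 2 h at 37 °C; luminescence read.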

[7] = biological target: Mitogen-activated protein kinase 10 (Mus musculus) (UniProt Q61831); experiment: JNK3 AlphaScreen Assay (AID 530); details: JNK3 lysate, c-Jun phosphorylation; series mostly up to 57.1 µM;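 also: kinase came from lysate of stimulated human HepG2 cells; signal reports phosphorylation of biotinylated GST-cJun 1-79 at Ser73 with 10 µM ATP; % is scaled to controls: 0 for no effect and ±100 for the full control effect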
Procedure, shortened: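 JNK3 came from HepG2 lysates pre-activated with IL-1beta and TNF-alpha and phosphorylated biotinylated GST-cJun (1-79) at 10 uM ATP, pH 7.6, room temperature. Compounds were titrated. AlphaScreen signal used anti-phospho-cJun (Ser73) antibody.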

[8] = biological target: 3',5'-cyclic-AMP phosphodiesterase 4B (Homo sapiens) (UniProt Q07343); experiment: qHTS Assay for Inhibitors of PDE-IV (AID 607; active = well fitted activation curve with a large enough effect in the main read-out, with a control signal flat, not every such curve was filed as active; also: % of control where 0% means no effect); details: HEK293 ACTOne CNG channel cells, membrane potential fluorescence; series mostly up to 22.9 µM
Chain of 3',5'-cyclic-AMP phosphodiesterase 4B (Homo sapiens) (Q07343 whole entry, looked up): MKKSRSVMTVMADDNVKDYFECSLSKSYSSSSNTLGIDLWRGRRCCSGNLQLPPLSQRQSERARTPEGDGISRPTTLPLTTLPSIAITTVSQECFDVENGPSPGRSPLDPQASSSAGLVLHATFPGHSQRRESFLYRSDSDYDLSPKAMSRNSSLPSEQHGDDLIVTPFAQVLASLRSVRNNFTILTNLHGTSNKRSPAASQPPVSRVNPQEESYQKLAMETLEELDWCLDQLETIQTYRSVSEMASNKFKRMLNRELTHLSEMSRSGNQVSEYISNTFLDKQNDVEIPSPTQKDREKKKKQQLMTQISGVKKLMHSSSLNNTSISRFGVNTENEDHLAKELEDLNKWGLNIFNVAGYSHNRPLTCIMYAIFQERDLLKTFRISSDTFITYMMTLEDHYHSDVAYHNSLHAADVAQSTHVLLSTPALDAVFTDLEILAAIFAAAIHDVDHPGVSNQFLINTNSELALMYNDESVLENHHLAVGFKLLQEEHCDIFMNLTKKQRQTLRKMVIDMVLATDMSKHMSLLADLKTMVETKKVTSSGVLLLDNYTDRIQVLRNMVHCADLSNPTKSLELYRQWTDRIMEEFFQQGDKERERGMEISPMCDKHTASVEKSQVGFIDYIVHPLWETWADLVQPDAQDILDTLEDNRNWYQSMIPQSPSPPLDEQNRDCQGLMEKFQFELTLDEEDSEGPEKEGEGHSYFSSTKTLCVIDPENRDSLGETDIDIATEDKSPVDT
Procedure, shortened: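 The readout is membrane depolarisation from a cAMP-sensing CNG channel, detected with a potential dye at ex 535/em 590. Cells were HEK293-derived (endogenous PDE-IV) at 1000 cells/well, titrated up to 22.9 uM final.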

[9] = biological target: alpha-glucosidase (Oryza sativa, rice) (UniProt Q653V4); experiment: Counterscreen for Glucocerebrosidase Inhibitors: qHTS Assay for Rice alpha-Glucosidase at pH 5.0 (AID 997; active = well fitted curve in the direction sought with a large enough effect; an effect the other way counts as inactive or inconclusive;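 also: 0% = full activity with enzyme and -100% = basal without enzyme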); details: rice alpha-glucosidase enzyme activity; series mostly up to 76.9 µM
Procedure, shortened: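 Rice alpha-glucosidase (4 nM final) with 400 uM 4-methylumbelliferyl-alpha-D-glucopyranoside in citrate buffer pH 5.0, 20 min at room temperature, stopped at pH 10; fluorescence 365/440 nm, compounds 0.7 nM–77 uM, AC50 from Hill fits.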

[10] = qHTS Assay for Lipid Storage Modulators (AID 1519; calls by dose curve); details: Drosophila S3 cells, BODIPY lipid droplet/cell ratio, laser cytometry, cells loaded with oleic acid
Procedure, shortened: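 Cells seeded at 5,000 per well were treated with compounds over a concentration series and loaded with oleic acid (400 uM, as added). Lipid droplet fluorescence (488 nm excitation, 500-530 nm channel) was read by laser-scanning cytometry and normalized to 20 uM Triacsin C.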

[11] = biological target: Ubiquitin carboxyl-terminal hydrolase 1 (Homo sapiens) (UniProt O94782); experiment: Inhibitors of USP1/UAF1: Pilot qHTS (AID 504865; active = well fitted curve in the direction sought with a large enough effect; an effect the other way counts as inactive or inconclusive;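 also: rhodamine fluorescence freed from ubiquitin-rhodamine substrate followed over time; top concentration of the series differs between compounds; % is scaled to controls: 0 for no effect and ±100 for the full control effect; nearly all actives have a fitted effect of over 35% in size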); details: purified USP1/UAF1, Ub-rhodamine cleavage fluorescence; series mostly up to 54.9 µM
Chain of Ubiquitin carboxyl-terminal hydrolase 1 (Homo sapiens) (O94782 whole entry, looked up): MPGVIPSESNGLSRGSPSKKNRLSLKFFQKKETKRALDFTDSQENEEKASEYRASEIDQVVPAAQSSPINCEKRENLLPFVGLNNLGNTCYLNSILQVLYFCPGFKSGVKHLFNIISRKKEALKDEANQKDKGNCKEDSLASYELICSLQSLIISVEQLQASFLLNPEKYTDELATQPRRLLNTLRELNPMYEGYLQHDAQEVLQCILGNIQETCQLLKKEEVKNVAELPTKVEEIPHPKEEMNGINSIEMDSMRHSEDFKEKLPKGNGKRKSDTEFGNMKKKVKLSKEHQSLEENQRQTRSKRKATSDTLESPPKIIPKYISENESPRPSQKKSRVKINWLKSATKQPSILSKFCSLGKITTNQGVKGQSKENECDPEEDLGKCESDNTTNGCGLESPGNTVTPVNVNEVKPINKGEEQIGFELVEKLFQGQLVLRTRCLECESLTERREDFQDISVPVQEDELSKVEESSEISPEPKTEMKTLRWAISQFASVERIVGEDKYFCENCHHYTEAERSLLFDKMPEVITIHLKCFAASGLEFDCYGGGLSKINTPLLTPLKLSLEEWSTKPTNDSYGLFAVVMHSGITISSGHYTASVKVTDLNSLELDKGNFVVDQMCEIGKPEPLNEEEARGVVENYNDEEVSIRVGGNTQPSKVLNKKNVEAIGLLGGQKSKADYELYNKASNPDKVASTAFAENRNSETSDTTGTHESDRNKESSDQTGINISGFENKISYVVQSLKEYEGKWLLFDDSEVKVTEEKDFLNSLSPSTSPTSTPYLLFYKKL
Procedure, shortened: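 Enzyme-free wells gave the negative control, while test wells held 1nM USP1/UAF1 preincubated with compound for 15 min at room temperature. Ub-Rho at 150nM final started the reaction, and fluorescence at 480/540 nm was recorded kinetically.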

[12] = biological target: ATP-dependent 6-phosphofructokinase (Trypanosoma brucei brucei) (UniProt O15648); experiment: qHTS Assay to Find Inhibitors of T. brucei phosphofructokinase: hit validation (AID 492961; active = well fitted curve in the direction sought with a large enough effect; an effect the other way counts as inactive or inconclusive); details: T. brucei PFK, ADP-Glo luminescence; series mostly up to 24.3 µM
Chain of ATP-dependent 6-phosphofructokinase (Trypanosoma brucei brucei) (O15648 whole entry, looked up): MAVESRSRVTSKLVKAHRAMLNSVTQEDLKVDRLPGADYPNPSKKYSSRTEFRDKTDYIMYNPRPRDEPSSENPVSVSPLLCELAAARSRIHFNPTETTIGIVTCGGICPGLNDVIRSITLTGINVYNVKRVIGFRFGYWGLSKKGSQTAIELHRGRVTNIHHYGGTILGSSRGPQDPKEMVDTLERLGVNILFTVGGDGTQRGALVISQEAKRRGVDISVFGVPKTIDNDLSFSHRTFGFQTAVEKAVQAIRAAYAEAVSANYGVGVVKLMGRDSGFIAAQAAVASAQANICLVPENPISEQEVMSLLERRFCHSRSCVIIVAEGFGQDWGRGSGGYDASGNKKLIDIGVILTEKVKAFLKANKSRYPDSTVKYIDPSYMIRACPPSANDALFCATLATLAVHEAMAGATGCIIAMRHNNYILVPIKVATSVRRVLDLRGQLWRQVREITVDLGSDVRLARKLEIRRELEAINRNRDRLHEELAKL
Procedure, shortened: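 PFK 1.25 nM, F6P 0.5 mM, ATP 0.1 mM, MgCl2 5 mM, 0.1 M TEA pH 8.0, Tween20 0.01%, BSA 0.1%; 45 min RT. ADP-Glo two-step detection, luminescence. qHTS titration; curve fitting with curve-class categorization.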

[13] = biological target: Luciferin 4-monooxygenase (Photinus pyralis) (UniProt P08659); experiment: Biochemical firefly luciferase enzyme assay for NPC (AID 624030; active = well fitted curve in the direction sought with a large enough effect; an effect the other way counts as inactive or inconclusive;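 also: purified P. pyralis luciferase at 10 nM with luciferin and ATP substrate; 0% = DMSO and -100% = full luciferase inhibition by PTC124 control; nearly all actives have a fitted effect of over 70% in size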); details: purified P. pyralis luciferase, luminescence, 5 min; series mostly up to 58.6 µM
Chain of Luciferin 4-monooxygenase (Photinus pyralis) (P08659 whole entry, looked up): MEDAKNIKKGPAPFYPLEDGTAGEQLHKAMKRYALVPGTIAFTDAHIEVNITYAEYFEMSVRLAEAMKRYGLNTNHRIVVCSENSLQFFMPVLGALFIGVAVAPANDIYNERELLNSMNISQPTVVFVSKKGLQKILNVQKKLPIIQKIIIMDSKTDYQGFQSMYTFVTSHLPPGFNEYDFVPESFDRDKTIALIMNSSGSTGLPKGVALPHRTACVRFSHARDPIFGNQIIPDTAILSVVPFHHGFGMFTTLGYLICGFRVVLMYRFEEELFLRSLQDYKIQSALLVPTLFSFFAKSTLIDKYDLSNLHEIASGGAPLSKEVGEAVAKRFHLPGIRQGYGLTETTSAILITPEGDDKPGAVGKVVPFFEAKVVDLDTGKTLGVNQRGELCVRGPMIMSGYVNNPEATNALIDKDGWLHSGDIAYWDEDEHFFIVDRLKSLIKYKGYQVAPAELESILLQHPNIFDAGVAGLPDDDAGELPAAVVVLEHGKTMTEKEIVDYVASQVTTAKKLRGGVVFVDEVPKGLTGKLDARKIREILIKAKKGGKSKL
Procedure, shortened: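 Counter-screen for direct inhibition of the luciferase enzyme by approved-drug library compounds, run at 10 nM enzyme in 50 mM Tris acetate (final). Luminescence was read within 5 min of enzyme-buffer addition and normalized to PTC124 versus DMSO (0%).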

[14] = qHTS profiling for inhibitors of Plasmodium falciparum proliferation (AID 504749; active = well fitted curve in the direction sought with a large enough effect; an effect the other way counts as inactive or inconclusive;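 also: 0% = DMSO vehicle and full inhibition = artemisinin control; nearly all actives have a fitted effect of over 60% in size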); details: P. falciparum in erythrocytes, SYBR Green DNA, 72 h, at 12.8 µM (top of the series)
Procedure, shortened: (§1)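 P. falciparum-infected erythrocytes (0.3% parasitemia, 2.5% hematocrit final) were exposed to compounds for 72 h at 37 C in 5% CO2, then lysed with SYBR Green buffer overnight at room temperature; parasite DNA fluorescence was normalized to artemisinin and DMSO controls.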

AS120 = experiment: as above; details: P. falciparum in erythrocytes, SYBR Green DNA, 72 h; series mostly up to 28.7 µM
Procedure, shortened: as §1

CP238 = experiment: as above; details: P. falciparum in erythrocytes, SYBR Green DNA, 72 h; series mostly up to 12.8 µM
Procedure, shortened: as §1

CP250 = experiment: as above; details: P. falciparum in erythrocytes, SYBR Green DNA, 72 h; series mostly up to 12.8 µM
Procedure, shortened: as §1

CP262 = experiment: as above; details: P. falciparum in erythrocytes, SYBR Green DNA, 72 h; series mostly up to 12.8 µM
Procedure, shortened: as §1

CP265 = experiment: as above; details: P. falciparum in erythrocytes, SYBR Green DNA, 72 h; series mostly up to 12.8 µM
Procedure, shortened: as §1

FAB9 = experiment: as above; details: P. falciparum in erythrocytes, SYBR Green DNA, 72 h; series mostly up to 12.8 µM
Procedure, shortened: as §1

[15] = at 7.69 µM (top of the series) unless noted
[16] = measured here: cell count channel max response
[17] = measured here: lipid channel max response

C[C@@H](C[N+](C)(C)C)OC(N)=O
-0.356%: max response [10, 16]
inactive: activity change, negative = inhibition ([1]; at 17.2 µM (top of the series)) 2.54% | activity change, negative = inhibition ([1]; at 38 µM (top of the series)) 13.3% | Potency [2] | activity change, negative = inhibition ([3]; at 17.2 µM (top of the series)) 9.21% | activity change, negative = inhibition ([3]; at 38 µM (top of the series)) 17.1% | activity, negative = inhibition [4, 15] -3.42% [at 17.2 µM] | Potency [5] > 46 µM and > 20.6 µM | Potency [6] > 46 µM and > 20.6 µM | Potency [7] | Potency [8] | outcome [9] | activity change, negative = inhibition ([10]; at 25.7 µM (top of the series)) -1.39% | Potency [11]
-3.27%: max response [10, 17]

COc1ccccc1CNc1ncnc2ccc(-c3ccc(N(C)C)cc3)cc12
-15%: max response [10, 17]
inactive: activity, negative = inhibition [4, 15] -7.61% | Potency [5] > 46 µM | Potency [6] > 46 µM | Potency [8] | activity change, negative = inhibition ([10]; at 57.5 µM (top of the series)) 3.4%
active: Potency [2] 794 nM
-18%: max response [10, 16]

C[C@@]12CC[C@@H]3c4ccc(O)cc4CC[C@H]3[C@H]1CC[C@H]2O
-11.7%: max response [10, 16]
active: Potency [2] 10 µM and 5.01 µM
-11.1%: max response [10, 17]
inactive: activity change, negative = inhibition ([1]; at 17.2 µM (top of the series)) -5.6% | activity change, negative = inhibition ([1]; at 38 µM (top of the series)) -13.9% | activity change, negative = inhibition ([3]; at 17.2 µM (top of the series)) -19.1% | activity change, negative = inhibition ([3]; at 38 µM (top of the series)) -4.36% | activity, negative = inhibition ([4]; at 17.2 µM (top of the series)) -28.8% | activity, negative = inhibition ([4]; at 38 µM (top of the series)) -19.1% | Potency [5] > 46 µM and > 20.6 µM | Potency [6] > 46 µM and > 20.6 µM | Potency [7] | Potency [8] | activity change, negative = inhibition ([10]; at 25.7 µM (top of the series)) -0.875% | Potency [11]

CC(C)(Oc1ccc([C@@H]2CC2(Cl)Cl)cc1)C(=O)O
-16.1%: max response [10, 16]
inactive: activity change, negative = inhibition ([1]; at 17.2 µM (top of the series)) -1.19% | activity change, negative = inhibition ([1]; at 38 µM (top of the series)) -10.2% | Potency [2] | activity change, negative = inhibition ([3]; at 17.2 µM (top of the series)) -16.8% | activity change, negative = inhibition ([3]; at 38 µM (top of the series)) -7.66% | activity, negative = inhibition [4, 15] -2.06% [at 17.2 µM] | Potency [5] > 46 µM and > 20.6 µM | Potency [6] > 46 µM and > 20.6 µM | Potency [7] | Potency [8] | outcome [9] | activity change, negative = inhibition ([10]; at 25.7 µM (top of the series)) -0.371% | Potency [11]
-15.2%: max response [10, 17]

C[C@@](N)(Cc1ccc(O)c(O)c1)C(=O)O
6.8%: max response [10, 16]
-7.65%: max response [10, 17]
inactive: activity change, negative = inhibition ([1]; at 17.2 µM (top of the series)) 0.401% | activity change, negative = inhibition ([1]; at 38 µM (top of the series)) 5.17% and -4.03% | Potency [2] | activity change, negative = inhibition ([3]; at 17.2 µM (top of the series)) -8.05% | activity change, negative = inhibition ([3]; at 38 µM (top of the series)) 7.56% and -10% | activity, negative = inhibition ([4]; at 17.2 µM (top of the series)) 0.151% | activity, negative = inhibition ([4]; at 38 µM (top of the series)) -17.9% and -0.208% | Potency [7] | Potency [8] | outcome [9] | activity change, negative = inhibition ([10]; at 25.7 µM (top of the series)) -1.42% | Potency [11]

CC(C)(O/N=C(\C(=O)N[C@@H]1C(=O)N2C(C(=O)[O-])=C(C[n+]3ccccc3)CS[C@@H]12)c1csc(N)n1)C(=O)O
-1.95%: max response [10, 17]
-1.74%: max response [10, 16]
inactive: activity change, negative = inhibition [1, 15] 8.59% [at 17.2 µM] | Potency [2] | activity change, negative = inhibition [3, 15] 7.85% [at 17.2 µM] | activity, negative = inhibition [4, 15] 7.45% [at 17.2 µM] | Potency [5] > 20.6 µM | Potency [6] > 20.6 µM | Potency [7] | Potency [8] | activity change, negative = inhibition ([10]; at 25.7 µM (top of the series)) 0.159% | outcome [12] | Potency [11] | outcome [13] | activity, negative = inhibition ([14]; parasite line A) 2.04% | activity, negative = inhibition ([14]; parasite line B) -2.21% | Potency (AS120) | Potency (CP238) | Potency (CP250) | Potency (CP262) | Potency (CP265) | Potency (FAB9)
